{
  "source": "the supplement of paper PMC7366291",
  "note": "Counter-ions that a name gives are not always drawn. ± gives the standard deviation or the standard deviation of the averaged measurements.",
  "data": [
    {"tested_on": "Danio rerio Tg(wt1b:EGFP) embryo, pronephros", "assay": "glomerular separation, fold change vs DMSO control; higher = glomeruli further apart (abnormal)", "conditions": "25 µM; exposure: 24-48 hpf", "outline": "(§1)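 Features are reported as fold changes against the mean of same-day DMSO-treated embryos. Before that, values more than 2 SD away from the feature mean were excluded. The embryos, dechorionated Tg(wt1b:EGFP) zebrafish, had been exposed from 24 to 48 hpf at 28.5°C to 25 μM compound in 0.5% DMSO in HEPES-buffered E3 with 0.003% PTU, and distances and angles came from 16 manually set points on maximum projections of dorsal pronephros images in Fiji.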", "values": [
      {"smiles": "COC(=O)C1=C(C#N)NC(C)=C(C(=O)OC(C)C)C1c1cccc([N+](=O)[O-])c1", "note": "(stereo not given) [Nilvadipine]", "glomerular separation": "4.44 ± 1.4"},
      {"smiles": "CC1=C(/C=C/C(C)=C/C=C/C(C)=C/C(=O)O)C(C)(C)CCC1", "note": "[Retinoic acid]", "glomerular separation": "3.15 ± 1.8"},
      {"smiles": "Nc1ccc(O)c(C(=O)O)c1", "note": "[Mesalamine]", "glomerular separation": "1.23 ± 0.36"},
      {"smiles": "CN1CCN(C2=Nc3ccccc3Oc3ccc(Cl)cc32)CC1", "note": "[Loxapine succinate]", "glomerular separation": "1.15 ± 0.43"},
      {"smiles": "Clc1ccccc1CN1CCc2sccc2C1", "note": "[Ticlopidine hydrochloride]", "glomerular separation": "1.13 ± 0.49"},
      {"smiles": "C[C@]12CC[C@H]3C(=CCc4cc(O)ccc43)[C@@H]1CCC2=O", "note": "[Equilin]", "glomerular separation": "1.59 ± 0.67"},
      {"smiles": "Cn1c(=O)c2c(ncn2CC(O)CO)n(C)c1=O", "note": "(stereo not given) [Diprophylline]", "glomerular separation": "0.977 ± 0.2"},
      {"smiles": "Nc1nc(=O)c2nc(CNc3ccc(C(=O)N[C@@H](CCC(=O)O)C(=O)O)cc3)cnc2[nH]1", "note": "[Folic acid]", "glomerular separation": "0.808 ± 0.29"},
      {"smiles": "CSc1ccc2c(c1)N(CCC1CCCCN1C)c1ccccc1S2", "note": "(stereo not given) [Thioridazine hydrochloride]", "glomerular separation": "1.12 ± 0.33"},
      {"smiles": "CC(C)NCC(O)c1ccc(O)c(O)c1", "note": "(single isomer, unassigned; (-)) [(-)-Isoproterenol hydrochloride]", "glomerular separation": "0.881 ± 0.24"},
      {"smiles": "CN(Cc1cc(Br)cc(Br)c1N)C1CCCCC1", "note": "[Bromhexine hydrochloride]", "glomerular separation": "0.612 ± 0.2"},
      {"smiles": "NCCc1ccc(O)c(O)c1", "note": "[Dopamine hydrochloride]", "glomerular separation": "1.08 ± 0.44"},
      {"smiles": "CCn1cc(C(=O)O)c(=O)c2cc(F)c(N3CCN(C)CC3)cc21", "note": "[Pefloxacine]", "glomerular separation": "0.997 ± 0.31"},
      {"smiles": "O=C1NCN(c2ccccc2)C12CCN(CCCC(c1ccc(F)cc1)c1ccc(F)cc1)CC2", "note": "[Fluspirilen]", "glomerular separation": "2.89 ± 1.3"},
      {"smiles": "COc1cc2nc(N(C)CCCNC(=O)C3CCCO3)nc(N)c2cc1OC", "note": "(stereo not given) [Alfuzosin hydrochloride]", "glomerular separation": "1.23 ± 0.62"},
      {"smiles": "CC(CN(C)C)C(C)(O)Cc1ccc(Cl)cc1", "note": "(stereo not given) [Clobutinol hydrochloride]", "glomerular separation": "1.4 ± 0.46"},
      {"smiles": "CCN(CC)C(=O)C1(c2ccccc2)CC1CN", "note": "(stereo not given) [Milnacipran hydrochloride]", "glomerular separation": "0.724 ± 0.23"},
      {"smiles": "Cc1c(C)c2c(c(C)c1O)CCC(C)(C(=O)O)O2", "note": "(stereo not given) [Trolox]", "glomerular separation": "0.733 ± 0.23"},
      {"smiles": "C[C@]12CCC(=O)C=C1CC[C@@H]1[C@@H]2C(=O)C[C@@]2(C)[C@H]1CC[C@]2(O)C(=O)CO", "note": "[Cortisone]", "glomerular separation": "1.08 ± 0.37"},
      {"smiles": "CC1COc2c(N3CCN(C)CC3)c(F)cc3c(=O)c(C(=O)O)cn1c23", "note": "(stereo not given) [Ofloxacin]", "glomerular separation": "1.32 ± 0.67"},
      {"smiles": "CCCCCCCCNC(C)C(O)c1ccc(SC(C)C)cc1", "note": "(stereo not given) [Suloctidil]", "glomerular separation": "4.23 ± 2.2"},
      {"smiles": "CO[C@@]1(NC(=O)CSCC#N)C(=O)N2C(C(=O)O)=C(CSc3nnnn3C)CS[C@@H]21", "note": "[Cefmetazole sodium salt]", "glomerular separation": "0.79 ± 0.16"},
      {"smiles": "Cn1nnc2c(C(N)=O)ncn2c1=O", "note": "[Temozolomide]", "glomerular separation": "0.665 ± 0.25"},
      {"smiles": "NCC[C@H](O)C(=O)N[C@@H]1C[C@H](N)[C@@H](O[C@H]2O[C@H](CN)[C@@H](O)[C@H](O)[C@H]2O)[C@H](O)[C@H]1O[C@H]1O[C@H](CO)[C@@H](O)[C@H](N)[C@H]1O", "note": "[Amikacin hydrate]", "glomerular separation": "1.13 ± 0.48"},
      {"smiles": "COC(=O)Nc1nc2cc(C(=O)c3cccs3)ccc2[nH]1", "note": "[Nocodazole]", "glomerular separation": "1.86 ± 0.67"}
    ]},
    {"tested_on": "Danio rerio Tg(wt1b:EGFP) embryo, pronephros", "assay": "glomerular width (mean of left and right), fold change vs DMSO control; higher = wider glomerulus", "conditions": "25 µM; exposure: 24-48 hpf", "outline": "as §1", "values": [
      {"smiles": "CC(=O)OC(C)C[N+](C)(C)C", "note": "(stereo not given) [Methacholine chloride]", "glomerular width": "1.08 ± 0.0033"},
      {"smiles": "CCCc1cc(C(N)=S)ccn1", "note": "[Prothionamide]", "glomerular width": "0.9746 ± 0.0041"},
      {"smiles": "CC(N/C(=N\\C#N)Nc1ccncc1)C(C)(C)C", "note": "(stereo not given) [Pinacidil]", "glomerular width": "1.05 ± 0.1"},
      {"smiles": "CC(COc1ccccc1)N(CCCl)Cc1ccccc1", "note": "(stereo not given) [Phenoxybenzamine hydrochloride]", "glomerular width": "0.834 ± 0.03"},
      {"smiles": "CN1CCN(C(c2ccccc2)c2ccccc2)CC1", "note": "[Cyclizine hydrochloride]", "glomerular width": "0.9853 ± 0.0046"},
      {"smiles": "Cc1cc(NC(=O)C2=C(O)c3ccccc3S(=O)(=O)N2C)no1", "note": "[Isoxicam]", "glomerular width": "1.04 ± 0.034"},
      {"smiles": "CN(C)CCC(c1ccc(Br)cc1)c1ccccn1", "note": "(stereo not given) [Brompheniramine maleate]", "glomerular width": "1.04 ± 0.065"},
      {"smiles": "CCOc1ccc(NC(C)=O)cc1", "note": "[Phenacetin]", "glomerular width": "1.0834 ± 0.00038"},
      {"smiles": "Cc1cc(NS(=O)(=O)c2ccc(N)cc2)no1", "note": "[Sulfamethoxazole]", "glomerular width": "1.05 ± 0.026"},
      {"smiles": "CN1CCN2c3ccccc3Cc3ccccc3C2C1", "note": "(stereo not given) [Mianserine hydrochloride]", "glomerular width": "0.983 ± 0.035"},
      {"smiles": "CCC1(C)CC(=O)NC1=O", "note": "(stereo not given) [Ethosuximide]", "glomerular width": "1.07 ± 0.029"},
      {"smiles": "CN(C)CCOC(c1ccccc1)c1ccccc1", "note": "[Diphenhydramine hydrochloride]", "glomerular width": "1.03 ± 0.0021"},
      {"smiles": "CC(C(=O)O)c1ccc2c(c1)Cc1cccnc1O2", "note": "(stereo not given) [Pranoprofen]", "glomerular width": "0.956 ± 0.035"},
      {"smiles": "CCN(CC)Cc1cc(Nc2ccnc3cc(Cl)ccc23)ccc1O", "note": "[Amodiaquin dihydrochloride dihydrate]", "glomerular width": "0.999 ± 0.012"},
      {"smiles": "CC(=O)OCC(=O)NCCCOc1cccc(CN2CCCCC2)c1", "note": "[Roxatidine Acetate hydrochloride]", "glomerular width": "1 ± 0.03"},
      {"smiles": "COC(=O)C1=C(C#N)NC(C)=C(C(=O)OC(C)C)C1c1cccc([N+](=O)[O-])c1", "note": "(stereo not given) [Nilvadipine]", "glomerular width": "0.7 ± 0.04"},
      {"smiles": "CC1=C(/C=C/C(C)=C/C=C/C(C)=C/C(=O)O)C(C)(C)CCC1", "note": "[Retinoic acid]", "glomerular width": "0.639 ± 0.044"},
      {"smiles": "Nc1ccc(O)c(C(=O)O)c1", "note": "[Mesalamine]", "glomerular width": "0.956 ± 0.032"},
      {"smiles": "CN1CCN(C2=Nc3ccccc3Oc3ccc(Cl)cc32)CC1", "note": "[Loxapine succinate]", "glomerular width": "0.974 ± 0.014"},
      {"smiles": "Clc1ccccc1CN1CCc2sccc2C1", "note": "[Ticlopidine hydrochloride]", "glomerular width": "1.09 ± 0.048"},
      {"smiles": "C[C@]12CC[C@H]3C(=CCc4cc(O)ccc43)[C@@H]1CCC2=O", "note": "[Equilin]", "glomerular width": "0.988 ± 0.038"},
      {"smiles": "Cn1c(=O)c2c(ncn2CC(O)CO)n(C)c1=O", "note": "(stereo not given) [Diprophylline]", "glomerular width": "0.966 ± 0.01"},
      {"smiles": "Nc1nc(=O)c2nc(CNc3ccc(C(=O)N[C@@H](CCC(=O)O)C(=O)O)cc3)cnc2[nH]1", "note": "[Folic acid]", "glomerular width": "0.941 ± 0.044"},
      {"smiles": "CSc1ccc2c(c1)N(CCC1CCCCN1C)c1ccccc1S2", "note": "(stereo not given) [Thioridazine hydrochloride]", "glomerular width": "1.03 ± 0.047"},
      {"smiles": "CC(C)NCC(O)c1ccc(O)c(O)c1", "note": "(single isomer, unassigned; (-)) [(-)-Isoproterenol hydrochloride]", "glomerular width": "1.033 ± 0.0021"},
      {"smiles": "CN(Cc1cc(Br)cc(Br)c1N)C1CCCCC1", "note": "[Bromhexine hydrochloride]", "glomerular width": "0.984 ± 0.067"},
      {"smiles": "NCCc1ccc(O)c(O)c1", "note": "[Dopamine hydrochloride]", "glomerular width": "1.05 ± 0.054"},
      {"smiles": "CCn1cc(C(=O)O)c(=O)c2cc(F)c(N3CCN(C)CC3)cc21", "note": "[Pefloxacine]", "glomerular width": "1.01 ± 0.021"},
      {"smiles": "O=C1NCN(c2ccccc2)C12CCN(CCCC(c1ccc(F)cc1)c1ccc(F)cc1)CC2", "note": "[Fluspirilen]", "glomerular width": "0.687 ± 0.11"},
      {"smiles": "COc1cc2nc(N(C)CCCNC(=O)C3CCCO3)nc(N)c2cc1OC", "note": "(stereo not given) [Alfuzosin hydrochloride]", "glomerular width": "1.01 ± 0.02"},
      {"smiles": "CC(CN(C)C)C(C)(O)Cc1ccc(Cl)cc1", "note": "(stereo not given) [Clobutinol hydrochloride]", "glomerular width": "0.945 ± 0.026"},
      {"smiles": "CCN(CC)C(=O)C1(c2ccccc2)CC1CN", "note": "(stereo not given) [Milnacipran hydrochloride]", "glomerular width": "1.19 ± 0.037"},
      {"smiles": "Cc1c(C)c2c(c(C)c1O)CCC(C)(C(=O)O)O2", "note": "(stereo not given) [Trolox]", "glomerular width": "0.963 ± 0.058"},
      {"smiles": "C[C@]12CCC(=O)C=C1CC[C@@H]1[C@@H]2C(=O)C[C@@]2(C)[C@H]1CC[C@]2(O)C(=O)CO", "note": "[Cortisone]", "glomerular width": "1.13 ± 0.017"},
      {"smiles": "CC1COc2c(N3CCN(C)CC3)c(F)cc3c(=O)c(C(=O)O)cn1c23", "note": "(stereo not given) [Ofloxacin]", "glomerular width": "1.043 ± 0.0041"},
      {"smiles": "CCCCCCCCNC(C)C(O)c1ccc(SC(C)C)cc1", "note": "(stereo not given) [Suloctidil]", "glomerular width": "0.877 ± 0.029"},
      {"smiles": "CO[C@@]1(NC(=O)CSCC#N)C(=O)N2C(C(=O)O)=C(CSc3nnnn3C)CS[C@@H]21", "note": "[Cefmetazole sodium salt]", "glomerular width": "1.004 ± 0.0038"},
      {"smiles": "Cn1nnc2c(C(N)=O)ncn2c1=O", "note": "[Temozolomide]", "glomerular width": "1 ± 0.046"},
      {"smiles": "NCC[C@H](O)C(=O)N[C@@H]1C[C@H](N)[C@@H](O[C@H]2O[C@H](CN)[C@@H](O)[C@H](O)[C@H]2O)[C@H](O)[C@H]1O[C@H]1O[C@H](CO)[C@@H](O)[C@H](N)[C@H]1O", "note": "[Amikacin hydrate]", "glomerular width": "1.02 ± 0.028"},
      {"smiles": "COC(=O)Nc1nc2cc(C(=O)c3cccs3)ccc2[nH]1", "note": "[Nocodazole]", "glomerular width": "0.523 ± 0.024"}
    ]}
  ]
}
